{"source": "PubChem BioAssay AID504339", "about": "(National Center for Advancing Translational Sciences (NCATS), 2011)", "note": "In all, about 390,000 compounds went through this assay and about 17,000 (4.4%) were called active. About 8% were inconclusive and are not listed. What follows is part of a selection rich in actives, with near analogues and random picks from the rest. A call without a number means that no potency is given here. A number with no mark means an inactive call. The call rests on the fitted dose curve; in most records, active means well fitted inhibition curve with a large enough effect; inconclusive means small, poorly fitted or top-dose-only effect; inactive means no such curve, though single readings can be large or run the other way. Potency means the concentration at half of the fitted maximal effect.", "data": [{"molecular_target": "Lysine-specific demethylase 4A (Homo sapiens) (UniProt O75164)", "sequence (O75164 whole entry, looked up, the tested form may be a part)": "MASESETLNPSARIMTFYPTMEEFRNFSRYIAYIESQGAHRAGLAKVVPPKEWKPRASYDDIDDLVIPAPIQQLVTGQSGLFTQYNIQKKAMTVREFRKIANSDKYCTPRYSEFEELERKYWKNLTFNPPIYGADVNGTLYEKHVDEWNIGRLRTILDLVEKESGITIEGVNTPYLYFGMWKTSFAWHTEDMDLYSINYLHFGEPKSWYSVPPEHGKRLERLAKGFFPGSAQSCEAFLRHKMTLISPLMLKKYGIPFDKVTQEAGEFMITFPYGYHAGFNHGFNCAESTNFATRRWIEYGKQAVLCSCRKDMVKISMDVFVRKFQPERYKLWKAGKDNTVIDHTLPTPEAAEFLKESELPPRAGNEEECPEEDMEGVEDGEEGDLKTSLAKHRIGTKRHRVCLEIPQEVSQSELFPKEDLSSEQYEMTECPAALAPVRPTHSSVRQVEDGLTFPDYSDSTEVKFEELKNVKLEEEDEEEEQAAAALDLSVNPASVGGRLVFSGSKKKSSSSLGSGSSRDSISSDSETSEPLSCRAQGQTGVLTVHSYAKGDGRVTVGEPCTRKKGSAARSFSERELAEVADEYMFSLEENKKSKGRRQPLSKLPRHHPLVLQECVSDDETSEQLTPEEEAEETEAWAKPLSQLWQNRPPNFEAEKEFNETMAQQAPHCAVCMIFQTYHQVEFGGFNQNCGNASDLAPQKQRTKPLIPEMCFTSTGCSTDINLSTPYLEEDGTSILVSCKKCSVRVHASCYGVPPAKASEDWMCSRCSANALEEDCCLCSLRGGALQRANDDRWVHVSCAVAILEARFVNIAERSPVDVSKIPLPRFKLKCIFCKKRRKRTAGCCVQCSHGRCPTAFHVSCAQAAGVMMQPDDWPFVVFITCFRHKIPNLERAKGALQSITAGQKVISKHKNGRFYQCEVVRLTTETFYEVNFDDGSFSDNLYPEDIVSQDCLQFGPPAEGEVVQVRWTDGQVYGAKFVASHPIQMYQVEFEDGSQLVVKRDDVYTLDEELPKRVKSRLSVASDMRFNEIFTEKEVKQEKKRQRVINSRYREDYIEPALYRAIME", "assay": "qHTS Assay for Inhibitors of JMJD2A-Tudor Domain; further: nearly all actives have a fitted effect of over 50% in size", "details": "AlphaScreen JMJD2A-Tudor / H3K4me3 peptide binding; series mostly up to 114 µM", "text": "JMJD2A is a jumonji-domain-containing lysine demethylase that uses Fe(II) together with 2-OG to effect oxidative demethylation of histones. Methylation is one of many […] modification that affect epigenetic transcription. […] It is proposed that the functions of JmjD2A binding to the histones, is to maintain marks after they are installed and to spread the modifications by […], establishing a self-propagating cycle for rapid methylation over a large area of chromatin. […] Thus, small molecule targeting of the JMJD2A-tudor domain interaction with its target methylhistone mark is expected to enable sophisticated experiments probing the fine regulatory pathways leading to selective demethylation of a given methyllysine locus based on the methylation state of adjacent histone marks. A quantitative high throughput AlphaScreen has been developed to identify small molecule inhibitors based on a protocol published by NCGC and SGC [4].\nAlthough AlphaScreen has significant advantages with its utility in a variety of epigenetic target assays, the primary screening data provided in this deposition should be used with caution due to the prevalence of screening artifacts. The top compound concentration tested was high (>100uM) in this assay, which increases number of actives and potential artifacts. An AlphaScreen counterscreen is highly recommended to be run against any putative actives to eliminate non-specific artifacts. Alternatively, one can use other AlphaScreen assays in PubChem to filter out promiscuous hits.\n[1] Lee, J. et al. Distinct binding modes specify the recognition of methylated histone H3K4 and H4K20 by JMJD2A-tudor. Nat Struct Mol Biol. 15(1); 109-11. 2008. PMID: 18084306\n[2] Yasgar, et al. Compound Management for Quantitative High-Throughput Screening. JALA. 2008 Apr;13(2):79-89. PMID: 18496600\n[3] Inglese, et al. Quantitative high-throughput screening: a titration-based approach that efficiently identifies biological activities in large chemical libraries. Proc Natl Acad Sci. 1;103(31):11473-8. 2006. PMID: 16864780\n[4] Quinn et al. A homogeneous method for investigation of methyl-dependent protein-protein interactions in epigenetics. Nucleic Acids Res., 38(2):e11. 2010. PMID: […]\n[5] Baell,Holloway. New substructure filters for removal of pan assay interference compounds (PAINS) from screening libraries and for their exclusion in bioassays. J Med Chem. 53(7):2719-40. 2010. PMID: 20131845\nNIH Molecular Libraries Probe Production Network [MLPCN]\nNIH Chemical Genomics Center [NCGC]\nStructural Genomics Consortium (SGC)\nTo each well of a 1,536w plate, 2ul of JMJD2A-Tudor (final 100nM) and 1ul biotinylated histone peptide methylated at Lys4 [b-H3(1-18)K4me3] (final 50nM) were added in 1x PBS buffer, pH 7.4, containing 0.01% Tween-20, using a nanoliter dispenser. Formation of a protein-peptide complex proceeded at room temperature for 30 min. A Kalypsys pin-tool transferred 23nl of library compound solution in DMSO to each well. Following a 30 min incubation of the protein-peptide complex with compounds at room temperature, a mixture of 40 µg/mL each streptavidin-coated donor and nickel chelate acceptor AlphaScreen beads (final 10 µg/mL) was added in a 1ul dispense for a final volume of 4ul, followed by a brief centrifugation (1000 rpm, 1 min). Plates were incubated protected from the light for 20 min at room temperature. Microplates were then read on an EnVision multilabel plate reader using the 1,536 plate HTS AlphaScreen aperture (excitation time 80 ms, measurement time 240 ms).", "values": [{"smiles": "O=C(CN1CCCCCC1)Nc1ccc(Cl)cc1F", "Potency": "inactive"}, {"smiles": "CCOC(=O)c1nc(-c2ccc3c(c2)OCO3)[nH]c1C", "Potency": "inactive"}, {"smiles": "Nc1nc(SCc2ccc([N+](=O)[O-])cc2)c2ncn(C3OC(CO)C(O)C3O)c2n1", "note": "(configuration not stated)", "Potency": "inactive"}, {"smiles": "O=C(NCc1ccccc1Cl)c1cccn1-c1nnc(N2CCCCC2)s1", "Potency": "inactive"}, {"smiles": "COc1ccccc1N1CCN(c2nc(C)cc(=O)[nH]2)CC1", "Potency": "inactive"}, {"smiles": "CCOc1ccccc1N(CC)C(=O)c1cc2ccc3cccnc3c2[nH]1", "Potency": "inactive"}, {"smiles": "C/C=C(\\C)C(=O)N1CC2(CC(c3cccc(NC(=O)CCCCC)c3)=NO2)C[C@@H]1C(N)=O", "note": "(some centres not stated)", "Potency": "inactive"}, {"smiles": "CC(C(=O)NC1CCS(=O)(=O)C1)N1C(=O)/C(=C/c2ccc(Cl)cc2)SC1=S", "note": "(configuration not stated)", "Potency": "56.2 µM (active)"}, {"smiles": "Cc1ccc(CN2CCN(c3ncccn3)CC2)c(C)c1", "Potency": "14.1 µM (active)"}, {"smiles": "Cc1ccc(CN2CCC(CNC(=O)c3cnn(-c4ccc(C)cc4)c3C3CCN(C(=O)OC(C)(C)C)CC3)CC2)cc1", "Potency": "inactive"}, {"smiles": "COc1ccc(S(=O)(=O)NCC(c2ccco2)N2CCOCC2)cc1", "note": "(configuration not stated)", "Potency": "inactive"}, {"smiles": "COCCN(Cc1ccco1)C(=O)Cn1ncc2c([nH]c3ccccc32)c1=O", "Potency": "inactive"}, {"smiles": "COc1cccc(Cn2c(SCc3ccc(C(=O)N4CCC(C)CC4)cc3)nc3ccncc32)c1", "Potency": "5.62 µM (active)"}, {"smiles": "CCOc1ccccc1CNC(=O)C1CCCN(S(=O)(=O)c2ccc3c(ccn3C)c2)C1", "note": "(configuration not stated)", "Potency": "inactive"}, {"smiles": "C/C(=N/NC(=O)CC(=O)N/N=C(\\C)c1ccc([N+](=O)[O-])cc1)c1ccc([N+](=O)[O-])cc1", "Potency": "inactive"}, {"smiles": "O=C(CSc1nccn1Cc1ccc(F)cc1)NCc1ccccc1", "Potency": "inactive"}, {"smiles": "CCN(CC)CCNc1ncnc2c1cnn2-c1cc(Cl)ccc1C", "Potency": "inactive"}, {"smiles": "Cc1nnc(N/N=C/c2ccccn2)[nH]c1=O", "Potency": "20 µM (active)"}, {"smiles": "CCOc1ccccc1CNC(=O)c1cnc2c(-c3ccc(OCC)c(OCC)c3)c(C)nn2c1C", "Potency": "inactive"}, {"smiles": "CCN(CC)c1ccc(C2C(C(N)=O)=C(C)Nc3nc(SCc4ccccc4)nn32)cc1", "note": "(configuration not stated)", "Potency": "inactive"}, {"smiles": "CCOc1ccc(CN2CCN(CCCc3ccccc3)C(CCO)C2)cc1", "note": "(configuration not stated)", "Potency": "inactive"}, {"smiles": "O=[N+]([O-])c1ccccc1/C=N/n1c(COc2ccccc2)n[nH]c1=S", "Potency": "50.1 µM (active)"}, {"smiles": "CC1Cc2cc(S(=O)(=O)CCC(=O)NCc3ccc(Cl)cc3)ccc2N1C(=O)C1CC1", "note": "(configuration not stated)", "Potency": "inactive"}, {"smiles": "COc1ccc(N2CCN(C(=O)CN3C(=O)COc4ccccc43)CC2)cc1", "Potency": "inactive"}, {"smiles": "COc1ccc(C(=O)c2oc3ccccc3c2NC(=O)COc2cccc(C)c2)cc1", "Potency": "inactive"}, {"smiles": "Cc1ccc(OCCn2c(CNc3ccccc3C)nc3ccccc32)cc1", "Potency": "inactive"}, {"smiles": "Cn1nnnc1Sc1ncnc2scc(-c3ccccc3[N+](=O)[O-])c12", "Potency": "inactive"}, {"smiles": "CCOC(=O)c1c(C)[nH]c(C)c1S(=O)(=O)N1CCC(C(=O)Nc2ccc(C)c(Cl)c2)CC1", "Potency": "inactive"}, {"smiles": "O=C1CC[C@@H]2CC3(C[C@@H]4CCN1[C@H]24)Nc1cc([N+](=O)[O-])ccc1NC3=NC1CCCCC1", "note": "(some centres not stated)", "Potency": "inactive"}, {"smiles": "COc1cccc(CNCCSc2nnnn2C)c1OCc1ccccc1Cl", "Potency": "inactive"}, {"smiles": "COc1ccccc1CNC(=O)Cn1nc(C)c2nn(-c3ccc(Cl)cc3)c(C)c2c1=O", "Potency": "inactive"}, {"smiles": "CC(Sc1nnnn1C1CCCCC1)C(=O)O", "note": "(configuration not stated)", "Potency": "11.2 µM (active)"}, {"smiles": "O=C(CSc1nc2ccccc2nc1Cc1ccccc1)N1CCCCC1", "Potency": "inactive"}, {"smiles": "CCOc1ccc(S(=O)(=O)Nc2ccc3oc4c(c3c2)CC(C)CC4)cc1", "note": "(configuration not stated)", "Potency": "inactive"}, {"smiles": "CCOC(=O)CSc1nnc(CNC(=O)c2cccs2)n1-c1cc(OC)ccc1OC", "Potency": "inactive"}, {"smiles": "CCC(C)[C@@H](C(=O)N1CCNCC1)n1cc(CCCCN)nn1", "note": "(some centres not stated)", "Potency": "inactive"}, {"smiles": "CCOc1ccccc1C(=O)NC1(C(F)(F)F)C(=O)Nc2c1c(=O)[nH]c(=O)n2-c1ccc(F)cc1", "note": "(configuration not stated)", "Potency": "inactive"}, {"smiles": "CCc1ccc(S(=O)(=O)n2ccnc2)cc1", "Potency": "inactive"}, {"smiles": "COc1cccc(NC(=O)CN2C(=O)c3ccccc3Sc3ncccc32)c1", "Potency": "inactive"}, {"smiles": "Cn1nnc(NC(=S)NC(=O)c2ccccc2)n1", "Potency": "5.01 µM (active)"}, {"smiles": "CCCCOc1ccc(Cn2c(=O)oc3ccc(C)cc32)cc1OC", "Potency": "inactive"}, {"smiles": "O=C(O)C1OC(C(=O)O)C2C1C(F)(F)C2(F)F", "note": "(configuration not stated)", "Potency": "28.2 µM (active)"}, {"smiles": "O=C(Oc1ccc(-c2nc(-c3ccccn3)no2)cc1)c1ccccc1", "Potency": "inactive"}, {"smiles": "CSc1ccc(CCNC(=O)c2cc(C)nc3c2c(C)nn3-c2cccc(F)c2)cc1", "Potency": "inactive"}, {"smiles": "COc1ccc(OC)c(CNC(=O)c2c3c(nc4ccccc24)C(=O)N(C2CCCCC2)C3)c1", "Potency": "inactive"}, {"smiles": "CCC(C(=O)Nc1cccc(-c2nc3cccnc3s2)c1C)c1ccccc1", "note": "(configuration not stated)", "Potency": "inactive"}, {"smiles": "O=S(=O)(NCC(c1ccccc1)N1CCc2ccccc21)c1ccccc1", "note": "(configuration not stated)", "Potency": "22.4 µM (active)"}, {"smiles": "NC1=NC(c2cc(F)cc(F)c2)n2c(nc3ccccc32)N1", "note": "(configuration not stated)", "Potency": "inactive"}, {"smiles": "O=C(CN1CCN(c2ccccn2)CC1)Nc1ccc(Br)cc1", "Potency": "inactive"}, {"smiles": "O=c1c(=O)n(Cc2c(F)cccc2Cl)ccn1Cc1ccccc1", "Potency": "inactive"}, {"smiles": "O=C(NCCCn1ccnc1)c1ccccc1F", "Potency": "inactive"}, {"smiles": "COCCNCCOCCOc1cccc(OC)c1", "Potency": "inactive"}]}]}
